RBX1-CUL1 inh – inhibitors of human ROC1-CUL1 ubiquitin ligase activity. actives 0.6% (n = 140,000). in vitro K48 di-Ub FRET, acceptor:donor ratio, 45 min. AID 1347404. P62877+Q13616. inhibition, % at 10 µM; in the data active means inhibition above about 25%
Active calls of the source: *. Many of the other results were omitted from the sample, so hits are more common in it than they were.

SMILES | RBX1-CUL1 inh
O=C1C(Cl)=CC(=NS(=O)(=O)c2cccs2)c2ccccc21 | 41*
CC1=C(C#N)C(=O)N(CC(C)C)C(=O)/C1=C/c1ccc(-c2ccc(Cl)cc2)o1 | 0
COc1cc(/C=N/NC(N)=S)ccc1OCC(=O)Nc1ccc(Br)c(Cl)c1 | 9
COc1cccc(CNC(=O)C2CCN(C(=O)N3CCOc4ccc(Cl)cc43)CC2)c1OC | -4
CC(C)C(=O)N(Cc1cc2ccccc2[nH]c1=O)c1ccc(Cl)cc1 | 11
CCOC(=O)c1cccc2c1N[C@@H](c1ccc(F)cc1)[C@H]1CC=C[C@@H]21 | 10
CC1=NOC(=O)/C1=C\c1ccc(N(C)C)cc1 | 1
O=C1NC(=S)NC(=O)C1=Cc1cc(Br)c(Sc2ccc(Cl)cc2)o1 | 10
Cc1cccc(C)c1Oc1ncccc1CNC(=O)Cc1ccncc1 | 2
CC(C)(CO)NCc1ccc(Cl)cc1 | 1
Cc1oc(-c2ccc(NC(=O)Cc3ccccc3)cc2)nc1CNC(=O)CCC(C)C | -1
COC(=O)c1ccc(-c2ccc(/C=C3/C(=N)N4N=C(COc5ccccc5)SC4=NC3=O)o2)cc1 | -3
COc1ccc(C2C3=C(CCCC3=O)N(c3ccccc3C(F)(F)F)C(=N)C2C#N)cc1COc1ccc2ccccc2c1 (configuration not stated) | 10
CC(=O)N1CCN(S(=O)(=O)c2ccc(F)cc2)CC1 | -3
CCOc1ccc(N=C2S/C(=C\c3cc(Cl)c(OCC(=O)O)c(OC)c3)C(=O)N2CC)cc1 | 94*
COc1ccc(CC(=O)O)c(O)c1OC | 3
CCOc1ccccc1/C=C1\SC(=S)N(CC(=O)O)C1=O | 4
CCOC(=O)C(Sc1ncnc2c1oc1nc(-c3ccccc3)cc(C)c12)C(C)=O (configuration not stated) | 12
N=C1/C(=C/c2cccc(OC(=O)c3cccs3)c2)C(=O)N=C2SC(c3cccs3)=NN12 | 95*
COc1ccc(NC(C)=O)c(OC)c1 | 1
Nc1cc(C(F)(F)F)ccc1Sc1ccccc1C(=O)O | 7
O=C1C(Cl)=C(N2CCN(S(=O)(=O)c3ccc(F)cc3)CC2)C(=O)c2ccccc21 | 64*
Fc1ccc(-c2nn3c(-c4ccco4)nnc3s2)cc1 | 0
CN(C(=O)c1ccco1)c1ccc2c(c1)nc1n2CCOC1 | 8
CCOc1cc(/C=C2\SC(=S)N(c3ccccc3)C2=O)ccc1OCc1ccc(Cl)cc1Cl | -8
SMILES | RBX1-CUL1 inh
CC1=NC(=O)c2c(c(Cc3ccc4c(c3)OCO4)n[nH]c2=O)C1 | -2
CCOc1cc(/C=C2\SC(=Nc3ccc(Cl)cc3)NC2=O)cc(Cl)c1OCC(=O)O | 96*
Oc1ccccc1-c1nnc(SCC2(c3ccccc3)OCCO2)o1 | 8
CCOC(=O)c1sc2ccccc2c1S(=O)(=O)N1CCN(c2cccc(C)c2)C(C)C1 (configuration not stated) | -15
O=C1c2ccccc2-c2nc3nsnc3nc21 | 87*
Cn1cccc1/C=C/c1cc(Br)c(/C=C/c2cccn2C)cc1Br | 95*
O=C(CN1C(=O)S/C(=C\c2ccc(Cl)cc2)C1=O)Nc1ccc(C(=O)O)cc1 | 5
Cc1cccc(CNC(C)c2cnc(-c3ccncc3)nc2C)n1 (configuration not stated) | 2
COC(=O)c1ccc(C(=O)OC)c(NC(=O)Cc2ccc(Br)cc2)c1 | 4
CCOC(=O)c1c(NC(=O)C(C)(C)C)sc(C(=O)OC)c1C | 6
CCOC(=O)CN(C)C(=O)c1coc(COc2ccc(F)cc2Cl)n1 | 3
O=C1OC(c2ccccc2)=C/C1=C/c1ccc2c(c1)OCO2 | 12
COc1ccc(/C=C2\CCCC3C2=NN(C(=O)Cn2nc(C(F)(F)F)cc2C)C3c2ccc(OC)c(OC)c2)cc1OC (configuration not stated) | 6
Cc1cc(=O)oc2n[nH]c(C)c12 | 3
O=C1NC(=S)S/C1=C/C=C/c1ccccc1Cl | 9
NC(=O)C1CC(O)CC(C(N)=O)N1 (configuration not stated) | 8
O=c1oc2ccccc2c2c1C1CCCCCCC21 (configuration not stated) | 6
Cc1ccc(C(=O)N2CCN(Cc3ccc(F)cc3)CC2)o1 | -9
COC(=O)c1ccc(C2Nc3ccccc3-c3nnc(SCc4ccc(C)cc4)nc3O2)cc1 (configuration not stated) | -3
O=C(O)COc1ccc(/C=C2\SC(=O)N(c3cccc(Cl)c3)C2=O)cc1 | -10
CCOC(=O)c1c(C)sc2c1N(C(C)=O)c1cc(Br)ccc1S2 | 1
Cc1ccc(Cn2c(C)cn3c4c(=O)[nH]c(=O)n(C)c4nc23)cc1 | 9
C=CCOc1ccc(/C=C2\C(=O)NC(=S)N(c3cccc(Cl)c3Cl)C2=O)cc1 | -2
Cc1ccc(C(=O)c2coc3ccc(Br)cc3c2=O)cc1 | 1
O=C1NN(c2ccc(I)cc2)C(=O)/C1=C\c1ccc(Br)cc1 | 59*
SMILES | RBX1-CUL1 inh
CC(C)(C)c1ccc(C2=N/C(=C\c3ccco3)C(=O)O2)cc1 | 3
O=C(Nc1ccc(F)c(F)c1)c1cc(F)c(N2CCCC2)c(F)c1F | 5
C=CCOc1c(Br)cc(CNc2ccc(C(=O)O)cc2)cc1OCC | 9
CC1=NC(=O)C(C(=O)/C=C/c2ccccc2)=C(C)C1 | 1
O=C1C=CC([N+](=O)[O-])=CC(C(=O)/C=C/c2ccccc2)C1=O (configuration not stated) | 83*
CS(=O)(=O)c1ccc([N+](=O)[O-])cn1 | 63*
O=C(OCCOc1ccccc1)c1ccc(-c2ccccc2)cc1 | 0
COc1ccc(C(=O)N/N=C(/C)c2cccc(NC(=O)C3CCCCC3)c2)cc1 | -2
COc1cccc([C@H]2Nc3ccc(S(=O)(=O)Nc4ccc(C)c(C)c4)cc3[C@H]3C=CC[C@H]32)c1 | -5
CCS(=O)(=O)N1CCN(c2cc(C3CCCNC3)ncn2)CC1 (configuration not stated) | 2
Nc1ncc2c3c1c(=O)c1ccccc1n3CCC2 | 50*
O=c1c(N=Nc2c(Cl)cccc2Cl)c(-c2ccc([N+](=O)[O-])cc2)[nH]n1-c1ccccc1 | 13
CC1=Nc2nc(SCc3ccccc3)nn2C(c2ccc(C(C)C)cc2)C1C(N)=O (configuration not stated) | -5
COC(=O)c1cccc(-c2ccc(C=C3C(=O)OC(c4ccccc4)OC3=O)o2)c1 (configuration not stated) | 2
Cc1ccc(NCc2nnc(SCC(=O)Nc3c(C)cccc3C)o2)c(C)c1 | 5
CCOC(=O)c1nnc(-c2ccccc2)nc1C(=O)OCC | 2
CCOC(=O)c1c(C)sc(-c2c(-c3ccc(OC)c(F)c3)[nH]c3c2c(=O)[nH]c(=O)n3C)c1O | 32*
C=CCn1c(SCC(=O)Nc2ccc(C(=O)OCC)cc2)nc2scc(-c3ccco3)c2c1=O | 11
Cc1ccc(NC(=O)C(Cc2ccccc2)n2cccc2)c(C)c1 (configuration not stated) | -1
CC(=O)C1C(=O)Oc2c(ccc3ccccc23)C1=O (configuration not stated) | 40*
O=C(CSc1n[nH]c(-c2ccccc2)n1)c1ccc(O)c(O)c1 | 27*
COc1ccc(S(=O)(=O)Nc2ccc(O)c3ccccc23)cc1 | -6
COc1cc(/C=C2/C(=O)N(c3cccc(Cl)c3)N=C2C)ccc1OC(=O)c1cccs1 | -9
Cc1ccc(/C=C2/C(=O)N(C)C(=S)N2C)cc1 | -7
